Bioassay records: PubChem, Center for Chemical Genomics, University of Michigan
The full list was thinned out, with hits kept by preference.
Dicer processing: inhibitors of human Dicer processing of pre-microRNA; Q9UPY3; cat-ELCCA pre-miR-21 Dicer processing, chemiluminescence; active compounds read high; z-score at 25 µM; 47,000 tested, 6% active; AID 1347074; in the data active = z-score above about 3, passing the limit was not always enough;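 note: plate controls were vehicle for no effect and no enzyme for full effect; higher signal means more uncleaved substrate so more Dicer inhibition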
* hit, by the source's call.

How did Nc1ccc2nc(CCC(=O)O)[nH]c2c1 do in these assays?
Dicer processing: -4.9

How did O=C(CN1C(=O)c2ccccc2C1=O)NCc1cc2ccccc2s1 do in these assays?
Dicer processing: -0.58

Results for FC(F)(F)c1cccc(N2CCNC2=S)c1 ?
Dicer processing: -0.4

How did O=C(O)CC/C(=N\Nc1ccc([N+](=O)[O-])cc1)c1ccc(F)cc1 do in these assays?
Dicer processing: -1

Results for O=C(O)CCSc1nc2ccccc2[nH]1 ?
Dicer processing: -1.6

Results for Cn1c(=O)[nH]c(=O)c2c1nc(NCCCO)n2CCCc1ccccc1 ?
Dicer processing: 3.4*

Results for CC(C)(C)Nc1nc(Oc2ccc(=O)n(-c3ccccc3)n2)nc(N2CCOCC2)n1 ?
Dicer processing: -0.55

Results for COc1ccc(Cl)cc1C(=O)NC1CCSC1=O (configuration not stated) ?
Dicer processing: -5.3

How did COc1ccc(C(O)c2nccn2C)cc1OC (configuration not stated) do in these assays?
Dicer processing: 3.5*

Results for O=C(Cn1c(=O)sc2ccccc21)Nc1nnc(SCC(=O)N2CCCCC2)s1 ?
Dicer processing: 0.57

Results for COc1ccccc1OCCSc1nc2ccccc2s1 ?
Dicer processing: 1.1

How did COc1cccc(N2C(=O)C3ON(c4ccccc4)C(c4ccccc4O)C3C2=O)c1 (configuration not stated) do in these assays?
Dicer processing: 3.9*

Results for C(=C\c1ccco1)/C1=NN(Cc2ccccc2)CC1 ?
Dicer processing: 0.78

How did O=C(NCC1c2ccccc2CCN1C(=O)CN1CCOCC1)C1CCCCC1 (configuration not stated) do in these assays?
Dicer processing: 4.5*

What do the screens show for `CC(=O)c1cc2cc(Br)ccc2oc1=O`?
Dicer processing: -0.5

How did O=C(O)CCSc1n[nH]c(=O)[nH]c1=O do in these assays?
Dicer processing: 4.8*

How did Cc1oc(-c2ccccc2)cc1C(=O)/C=C/N(C)C do in these assays?
Dicer processing: 1.7

Results for O=C(c1cn(CC(=O)N2CCc3ccccc3C2)c2ccccc12)C1CCCCC1 ?
Dicer processing: 0.11

What do the screens show for `CCCSc1nnc2c(n1)OC(C)=Nc1ccccc1-2`?
Dicer processing: 1.8

How did COC(=O)Cc1c(-c2ccccc2)c2cc(Br)ccc2[nH]c1=O do in these assays?
Dicer processing: 3.9*

What do the screens show for `O=C(O)CCCNc1n[nH]c(=O)[nH]c1=O`?
Dicer processing: 2.4

Results for Nc1cc(Cl)ccc1C(=O)N1CCSCC1 ?
Dicer processing: -0.56

How did Cc1ccc2ncnc(Nc3ccc(Cl)cc3)c2c1 do in these assays?
Dicer processing: -0.33

What do the screens show for `CN1C(=O)C(O)(CC(=O)c2ccc(-n3cccc3)cc2)c2ccccc21` (configuration not stated)?
Dicer processing: 1.7

Results for Cc1cc(=O)n(-c2nc3ccccc3[nH]2)[nH]1 ?
Dicer processing: 4.3*

How did S=c1[nH]nc(Cc2ccccc2)n1C1CCCCC1 do in these assays?
Dicer processing: 0.77

How did N#C/C(=C\Nc1ccccn1)C(=O)c1cccs1 do in these assays?
Dicer processing: -1.5

Results for COc1ccc(CNc2nc3ccccc3n2CCN2CCOCC2)c(OC)c1 ?
Dicer processing: 3.5*

How did COc1ccc(C2C(C(=O)c3cccs3)=C(O)C(=O)N2CCCn2ccnc2)cc1 (configuration not stated) do in these assays?
Dicer processing: -0.81

Results for C(=C\c1ccc2c(c1)OCO2)/C1=NN(c2ccccc2)C(c2ccc3c(c2)OCO3)C1 (configuration not stated) ?
Dicer processing: 0.21

How did OC(COc1ccccc1)CN1CCNCC1 (configuration not stated) do in these assays?
Dicer processing: 0.43

How did CSc1nc(-c2ccccc2)nc(Nc2ccc(C(F)(F)F)cc2)c1C#N do in these assays?
Dicer processing: -0.46

Results for CC(NCC(O)Cn1c2ccccc2c2ccccc21)C(=O)O (configuration not stated) ?
Dicer processing: -4.7

What do the screens show for `Cc1onc(-c2c(Cl)cccc2Cl)c1C(=O)NC(C)(C)CC(C)(C)C`?
Dicer processing: 0.53

Results for Cc1cc(C)n2c(SCC(C)C)nnc2n1 ?
Dicer processing: -0.03

How did COc1ccc(SCCC(=O)NNS(=O)(=O)c2ccc(-c3ccccn3)s2)cc1 do in these assays?
Dicer processing: -1.7

How did Cn1c(=O)c2c(-c3ccccc3)n(C(C)(C)C)cc2n(C)c1=O do in these assays?
Dicer processing: -1.1

Results for NC(=O)C1CCN(C(=O)CN2CCc3ccccc3C2)CC1 ?
Dicer processing: 0.35

What do the screens show for `Cc1nc(-c2cc(C#N)c(SCCC(=O)OC(C)(C)C)nc2C)cs1`?
Dicer processing: -0.62

How did CCN(CC)CCn1c(NCc2ccccn2)nc2ccccc21 do in these assays?
Dicer processing: 1.7

Results for C=CCN1C(=O)C2(/C(=C(/O)c3ccc(OC)cc3)C(=O)C(=O)N2CCCN(C)C)c2ccccc21 (configuration not stated) ?
Dicer processing: 3.6*

What do the screens show for `CC1CCN(C(=O)c2nn3c(c2Cl)NC(c2ccco2)CC3C(F)(F)F)CC1` (configuration not stated)?
Dicer processing: 4*

What do the screens show for `COc1ccc(OC)c(Sc2ccc([N+](=O)[O-])cc2)c1`?
Dicer processing: 4.5*

What do the screens show for `Cc1nc(C(F)(F)F)nc(Sc2cccc(C(F)(F)F)c2)c1C`?
Dicer processing: 1.6

Results for CCOC(=O)CCc1c(CC(=O)OCC)c[nH]c1/C=N/O ?
Dicer processing: 16*

Results for NNC(=O)CC12CC3CC(CC(C3)C1)C2 ?
Dicer processing: 0.01

How did CN(C(=O)C1CCCCC1)c1nc(-c2ccc(Cl)s2)cs1 do in these assays?
Dicer processing: -1.5

What do the screens show for `COc1ccc(-c2cc3c(=O)oc4ccccc4c3[nH]2)cc1`?
Dicer processing: 4*

How did CCOC(=O)NC(NCc1ccc(F)cc1)(C(=O)OCC)C(F)(F)F (configuration not stated) do in these assays?
Dicer processing: -0.99

How did CC(=O)NNC(=O)c1cccc([N+](=O)[O-])c1 do in these assays?
Dicer processing: -0.43

Results for N#Cc1cccnc1NNC(=O)Nc1ccccc1F ?
Dicer processing: -0.46

What do the screens show for `COc1ccc(C(=O)N2CCN(c3ncnc4cc(-c5ccccc5)sc34)CC2)cc1OC`?
Dicer processing: 0.52

Results for CCOC(=O)CSc1nnc(-c2ccccc2)n1-c1ccccc1 ?
Dicer processing: -0.86

How did Cc1ccc(C2=NN3C(C2)c2cc(Br)ccc2OC3c2ccncc2)s1 (configuration not stated) do in these assays?
Dicer processing: 4.3*

What do the screens show for `COc1ccc(OC)c(C2SCCN2S(=O)(=O)c2ccc3ccccc3c2)c1` (configuration not stated)?
Dicer processing: 5.5

Results for O=C(NNc1ncnc2ccsc12)c1ccc(Cl)cc1 ?
Dicer processing: 1.7

Results for O=C1C2C(c3ccccc3)OC3(C(=O)c4ccccc4C3=O)C2C(=O)N1c1ccccc1Cl (configuration not stated) ?
Dicer processing: -1.4

What do the screens show for `Cc1cc(NNS(=O)(=O)c2ccc(Cl)cc2)nc2c1c(C)nn2C`?
Dicer processing: 4.4*

What do the screens show for `CC(C)Cc1ccc(C(C)C(=O)NN)cc1` (configuration not stated)?
Dicer processing: 0.6

What do the screens show for `Cc1ccc(C)n1-c1cc([N+](=O)[O-])ccc1-n1ccnc1`?
Dicer processing: 0.09

How did CCCOc1ccc(Br)cc1C1C(C(=O)OC(C)C)=C(C)Nc2nnnn21 (configuration not stated) do in these assays?
Dicer processing: -1.3

Results for CCCc1nn(-c2ccc(=O)[nH]n2)c(CCC)c1CC ?
Dicer processing: -0.27

What do the screens show for `CCCc1cc(=O)[nH]c(SCC(=O)Nc2ccc(F)c(Cl)c2)n1`?
Dicer processing: 3.1*

Results for CCOC(=O)C(C(=O)NCC1CCCO1)C1CCCCC1 (configuration not stated) ?
Dicer processing: 4*
